The record followed here is article PMC7862700, “An all-to-all approach to the identification of sequence-specific readers for epigenetic DNA modifications on cytosine”.

Holding throughout (test): DAPPL (digital affinity profiling via proximity ligation, sequencing); 10 mM Tris-HCl pH 7.5, 50 mM NaCl, 1 mM DTT, 4% glycerol, room temperature, 30 min; GST-TFs on glutathione beads, 16-mer random dsDNA library, 0.1% formaldehyde crosslink after washing; high values mean tight binding
Holding throughout (settings): protein: recombinant; tags: N-terminal GST; dsDNA, one strand shown

One experiment concerns the target T1, FLI1 (Homo sapiens, UniProt Q01543 1-452).
T1 sequence: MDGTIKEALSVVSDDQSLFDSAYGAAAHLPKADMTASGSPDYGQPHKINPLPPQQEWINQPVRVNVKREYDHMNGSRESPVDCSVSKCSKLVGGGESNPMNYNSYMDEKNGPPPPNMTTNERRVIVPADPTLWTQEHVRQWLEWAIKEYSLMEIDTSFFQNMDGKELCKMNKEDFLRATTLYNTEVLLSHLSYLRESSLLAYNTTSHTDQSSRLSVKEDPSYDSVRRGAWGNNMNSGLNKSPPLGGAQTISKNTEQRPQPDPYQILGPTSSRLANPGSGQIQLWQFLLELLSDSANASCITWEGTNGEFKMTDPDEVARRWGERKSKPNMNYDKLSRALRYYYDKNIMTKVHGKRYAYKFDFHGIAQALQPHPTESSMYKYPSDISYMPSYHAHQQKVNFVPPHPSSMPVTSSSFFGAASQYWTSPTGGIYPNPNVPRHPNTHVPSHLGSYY
The procedure, abridged: (§1)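 Pools were built from human transcription factors expressed in yeast as GST fusions, captured on glutathione beads and DNA-barcoded, along with a tag-only sample. Incubation with 200 nmole of a 16-mer random double-stranded DNA library lasted 30 min at room temperature in Tris/NaCl/DTT/glycerol buffer, and was followed by washing, 0.1% formaldehyde crosslinking, proximity ligation, PCR amplification and Illumina NextSeq500 sequencing. Binding signal is the quotient of each hexamer's read frequency for a factor and its frequency for the tag-only sample.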

A further experiment deals with T2, ELK1 (Homo sapiens, UniProt P19419 1-428).
T2 sequence: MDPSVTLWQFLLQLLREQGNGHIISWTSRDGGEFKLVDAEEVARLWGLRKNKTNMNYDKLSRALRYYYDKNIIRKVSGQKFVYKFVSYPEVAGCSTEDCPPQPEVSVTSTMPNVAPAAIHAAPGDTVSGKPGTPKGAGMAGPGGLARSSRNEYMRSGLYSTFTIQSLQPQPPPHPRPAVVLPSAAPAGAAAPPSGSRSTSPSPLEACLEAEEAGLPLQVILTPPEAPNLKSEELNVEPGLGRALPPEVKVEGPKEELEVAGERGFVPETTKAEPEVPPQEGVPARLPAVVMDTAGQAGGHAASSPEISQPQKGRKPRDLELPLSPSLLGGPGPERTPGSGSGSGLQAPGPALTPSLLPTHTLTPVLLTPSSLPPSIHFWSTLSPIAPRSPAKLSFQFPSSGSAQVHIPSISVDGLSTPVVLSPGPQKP
A digest of the protocol: as §1

Another experiment deals with T3, GABPA (Homo sapiens, UniProt Q06546 1-454).
T3 sequence: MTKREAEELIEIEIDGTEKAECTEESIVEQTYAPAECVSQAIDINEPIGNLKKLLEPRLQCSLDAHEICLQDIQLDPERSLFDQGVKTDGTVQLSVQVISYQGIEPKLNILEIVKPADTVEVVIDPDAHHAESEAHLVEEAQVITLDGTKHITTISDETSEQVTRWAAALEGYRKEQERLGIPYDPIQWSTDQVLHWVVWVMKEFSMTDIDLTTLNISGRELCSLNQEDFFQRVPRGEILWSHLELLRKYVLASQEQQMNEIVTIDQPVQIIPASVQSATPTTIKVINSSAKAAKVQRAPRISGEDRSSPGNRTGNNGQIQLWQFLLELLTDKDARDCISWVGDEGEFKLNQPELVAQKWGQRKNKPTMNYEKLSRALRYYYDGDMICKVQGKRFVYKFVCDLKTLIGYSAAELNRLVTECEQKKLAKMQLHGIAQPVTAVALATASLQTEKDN
A digest of the protocol: as §1

The next experiment concerns the target T4, ERG (Homo sapiens, UniProt P11308 1-479).
T4 sequence: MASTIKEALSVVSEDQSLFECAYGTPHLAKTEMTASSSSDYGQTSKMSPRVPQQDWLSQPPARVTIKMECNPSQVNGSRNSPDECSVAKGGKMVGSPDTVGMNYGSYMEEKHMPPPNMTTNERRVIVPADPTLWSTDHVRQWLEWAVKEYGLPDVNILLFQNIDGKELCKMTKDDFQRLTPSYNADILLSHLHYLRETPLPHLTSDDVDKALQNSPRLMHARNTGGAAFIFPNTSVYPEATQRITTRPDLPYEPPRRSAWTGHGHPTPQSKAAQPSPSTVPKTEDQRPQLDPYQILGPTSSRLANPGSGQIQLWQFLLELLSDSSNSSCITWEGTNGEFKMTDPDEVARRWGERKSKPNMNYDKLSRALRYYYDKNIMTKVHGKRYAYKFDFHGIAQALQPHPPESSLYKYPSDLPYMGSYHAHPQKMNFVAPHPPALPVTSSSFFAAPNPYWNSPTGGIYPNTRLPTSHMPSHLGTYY
The procedure, abridged: as §1

The target in the next experiment is ELF1 (Homo sapiens, UniProt P32519 1-619). The procedure, abridged:
as §1

A further experiment concerns the target T5, EHF (Homo sapiens, UniProt Q9NZC4 1-300).
T5 sequence: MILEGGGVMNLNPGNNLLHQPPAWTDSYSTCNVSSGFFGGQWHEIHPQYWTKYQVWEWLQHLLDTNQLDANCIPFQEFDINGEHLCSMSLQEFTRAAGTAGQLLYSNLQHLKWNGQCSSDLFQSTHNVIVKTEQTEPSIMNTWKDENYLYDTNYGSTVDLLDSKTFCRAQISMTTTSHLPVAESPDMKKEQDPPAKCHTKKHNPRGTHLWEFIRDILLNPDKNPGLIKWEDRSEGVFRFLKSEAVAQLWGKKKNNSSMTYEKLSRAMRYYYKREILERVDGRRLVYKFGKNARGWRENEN
The procedure, abridged: as §1

The next experiment addresses SPI1 (Homo sapiens, UniProt P17947 1-270). A digest of the protocol: as §1
The next experiment has as its target SPIB (Homo sapiens, UniProt Q01892 1-262). A digest of the protocol:
as §1

In a further experiment the target is T6, ELK3 (Homo sapiens, UniProt P41970 1-407).
T6 sequence: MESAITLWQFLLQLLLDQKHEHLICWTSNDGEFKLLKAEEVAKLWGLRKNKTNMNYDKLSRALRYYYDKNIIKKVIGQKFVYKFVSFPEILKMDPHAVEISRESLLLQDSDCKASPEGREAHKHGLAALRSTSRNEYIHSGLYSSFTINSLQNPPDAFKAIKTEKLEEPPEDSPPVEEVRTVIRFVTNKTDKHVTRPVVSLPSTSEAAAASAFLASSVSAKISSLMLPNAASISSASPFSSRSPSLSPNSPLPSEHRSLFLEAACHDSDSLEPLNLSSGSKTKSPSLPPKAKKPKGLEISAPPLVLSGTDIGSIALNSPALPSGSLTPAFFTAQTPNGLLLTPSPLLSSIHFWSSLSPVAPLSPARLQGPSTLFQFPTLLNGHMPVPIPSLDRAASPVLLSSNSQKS
A digest of the protocol: as §1

The next experiment concerns the target T7, FEV (Homo sapiens, UniProt Q99581 1-238).
T7 sequence: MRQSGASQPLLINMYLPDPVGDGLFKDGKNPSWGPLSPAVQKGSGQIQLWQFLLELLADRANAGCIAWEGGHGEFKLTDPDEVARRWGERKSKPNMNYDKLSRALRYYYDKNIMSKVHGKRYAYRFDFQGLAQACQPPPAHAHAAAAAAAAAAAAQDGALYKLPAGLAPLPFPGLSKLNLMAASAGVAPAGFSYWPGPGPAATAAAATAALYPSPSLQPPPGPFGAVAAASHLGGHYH
The procedure, abridged:
as §1

A further experiment has as its target ETV5 (Homo sapiens, UniProt P41161 1-510). A digest of the protocol: as §1
The target in another experiment is T8, SPIC (Homo sapiens, UniProt Q8N5J4 1-248).
T8 sequence: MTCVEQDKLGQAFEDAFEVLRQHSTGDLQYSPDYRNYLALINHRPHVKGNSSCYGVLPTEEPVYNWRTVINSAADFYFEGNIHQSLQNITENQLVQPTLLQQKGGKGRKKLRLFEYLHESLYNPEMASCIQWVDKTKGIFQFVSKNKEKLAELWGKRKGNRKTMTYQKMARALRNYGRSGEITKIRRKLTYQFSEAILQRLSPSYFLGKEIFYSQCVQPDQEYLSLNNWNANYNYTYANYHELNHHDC
A digest of the protocol: as §1

The next experiment has as its target ETV1 (Homo sapiens, UniProt P50549 1-477). A digest of the protocol:
as §1

Another experiment concerns the target T9, ERF (Homo sapiens, UniProt P50548 1-548).
T9 sequence: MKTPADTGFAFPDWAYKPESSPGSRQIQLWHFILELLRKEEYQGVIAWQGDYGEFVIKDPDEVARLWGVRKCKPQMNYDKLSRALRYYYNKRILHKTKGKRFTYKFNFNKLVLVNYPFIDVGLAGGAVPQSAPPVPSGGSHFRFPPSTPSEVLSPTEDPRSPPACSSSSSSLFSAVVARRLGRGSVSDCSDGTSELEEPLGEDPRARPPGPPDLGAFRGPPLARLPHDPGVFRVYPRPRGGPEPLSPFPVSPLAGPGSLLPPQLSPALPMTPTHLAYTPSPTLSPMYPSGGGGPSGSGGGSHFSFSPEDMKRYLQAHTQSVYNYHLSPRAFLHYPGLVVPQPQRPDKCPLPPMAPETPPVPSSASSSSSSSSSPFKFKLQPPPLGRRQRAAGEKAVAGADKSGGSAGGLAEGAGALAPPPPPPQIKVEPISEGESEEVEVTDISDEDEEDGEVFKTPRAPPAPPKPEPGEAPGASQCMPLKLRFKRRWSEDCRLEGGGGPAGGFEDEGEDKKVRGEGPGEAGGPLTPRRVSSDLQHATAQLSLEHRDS
A digest of the protocol: as §1

The next experiment addresses T10, ETV3L (Homo sapiens, UniProt Q6ZN32 1-361).
T10 sequence: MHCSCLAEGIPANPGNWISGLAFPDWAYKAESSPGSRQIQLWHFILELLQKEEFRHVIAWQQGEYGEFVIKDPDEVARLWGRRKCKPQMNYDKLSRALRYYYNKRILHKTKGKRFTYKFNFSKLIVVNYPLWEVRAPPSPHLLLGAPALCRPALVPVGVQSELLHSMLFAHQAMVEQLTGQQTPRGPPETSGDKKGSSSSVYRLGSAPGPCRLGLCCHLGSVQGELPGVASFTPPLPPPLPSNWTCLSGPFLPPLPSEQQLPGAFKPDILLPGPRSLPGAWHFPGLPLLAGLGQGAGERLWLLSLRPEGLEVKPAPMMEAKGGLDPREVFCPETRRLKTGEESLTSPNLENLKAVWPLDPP
A digest of the protocol: as §1

The target in a further experiment is T11, ETS2 (Homo sapiens, UniProt P15036 1-469).
T11 sequence: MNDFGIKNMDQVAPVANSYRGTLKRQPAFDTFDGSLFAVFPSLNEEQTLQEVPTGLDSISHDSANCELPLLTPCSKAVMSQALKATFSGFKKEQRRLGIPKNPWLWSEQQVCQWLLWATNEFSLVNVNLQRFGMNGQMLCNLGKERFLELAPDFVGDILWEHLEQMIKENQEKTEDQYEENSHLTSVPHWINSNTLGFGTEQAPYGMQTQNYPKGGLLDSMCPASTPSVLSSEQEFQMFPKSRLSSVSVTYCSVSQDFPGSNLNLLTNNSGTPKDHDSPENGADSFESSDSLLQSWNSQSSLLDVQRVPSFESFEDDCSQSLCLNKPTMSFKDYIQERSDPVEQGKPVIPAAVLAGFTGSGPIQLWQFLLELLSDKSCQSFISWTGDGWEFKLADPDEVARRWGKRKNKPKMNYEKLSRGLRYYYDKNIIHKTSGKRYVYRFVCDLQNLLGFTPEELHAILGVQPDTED
The procedure, abridged: as §1

In another experiment the target is T12, ELF5 (Homo sapiens, UniProt Q9UKW6-2 1-255).
T12 sequence: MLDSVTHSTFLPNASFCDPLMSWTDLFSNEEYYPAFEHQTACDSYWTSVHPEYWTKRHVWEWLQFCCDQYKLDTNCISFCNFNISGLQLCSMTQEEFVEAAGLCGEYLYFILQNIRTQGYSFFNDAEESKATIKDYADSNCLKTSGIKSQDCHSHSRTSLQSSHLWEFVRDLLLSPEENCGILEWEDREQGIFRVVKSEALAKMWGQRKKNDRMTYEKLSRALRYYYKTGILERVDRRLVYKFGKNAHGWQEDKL
A digest of the protocol:
as §1

The target of another experiment is T13, ETV3 (Homo sapiens, UniProt P41162-2 1-143).
T13 sequence: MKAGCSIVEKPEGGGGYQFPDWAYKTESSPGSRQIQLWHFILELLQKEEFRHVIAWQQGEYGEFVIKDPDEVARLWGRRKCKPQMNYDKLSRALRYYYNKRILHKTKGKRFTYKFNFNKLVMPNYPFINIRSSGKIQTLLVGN
A digest of the protocol:
as §1

In the next experiment the target is ETV6 (Homo sapiens, UniProt P41212 1-452). A digest of the protocol:
as §1

SPIB, sequence (Q01892 whole entry): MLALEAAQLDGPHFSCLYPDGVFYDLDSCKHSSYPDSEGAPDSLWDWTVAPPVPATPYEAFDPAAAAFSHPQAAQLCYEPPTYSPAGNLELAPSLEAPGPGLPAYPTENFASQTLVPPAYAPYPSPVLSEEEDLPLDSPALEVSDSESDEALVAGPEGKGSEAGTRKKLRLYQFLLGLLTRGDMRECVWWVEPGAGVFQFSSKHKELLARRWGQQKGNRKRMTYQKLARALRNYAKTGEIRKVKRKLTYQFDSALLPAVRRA
ETV5, sequence (P41161 whole entry): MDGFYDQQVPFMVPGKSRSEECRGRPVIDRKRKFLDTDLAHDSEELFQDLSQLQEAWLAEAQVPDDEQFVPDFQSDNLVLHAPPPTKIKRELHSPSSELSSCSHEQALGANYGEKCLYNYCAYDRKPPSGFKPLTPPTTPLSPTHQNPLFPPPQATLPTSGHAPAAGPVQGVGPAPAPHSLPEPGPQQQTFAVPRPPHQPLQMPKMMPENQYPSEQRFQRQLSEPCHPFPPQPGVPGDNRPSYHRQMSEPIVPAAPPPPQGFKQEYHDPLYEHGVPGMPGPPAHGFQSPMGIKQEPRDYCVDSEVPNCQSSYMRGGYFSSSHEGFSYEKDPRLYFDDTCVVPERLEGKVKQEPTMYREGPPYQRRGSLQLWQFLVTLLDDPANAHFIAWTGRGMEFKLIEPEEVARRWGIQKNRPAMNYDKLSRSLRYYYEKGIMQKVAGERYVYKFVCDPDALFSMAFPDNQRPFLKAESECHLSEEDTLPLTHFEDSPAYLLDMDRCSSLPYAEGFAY
ELF1, sequence (P32519 whole entry): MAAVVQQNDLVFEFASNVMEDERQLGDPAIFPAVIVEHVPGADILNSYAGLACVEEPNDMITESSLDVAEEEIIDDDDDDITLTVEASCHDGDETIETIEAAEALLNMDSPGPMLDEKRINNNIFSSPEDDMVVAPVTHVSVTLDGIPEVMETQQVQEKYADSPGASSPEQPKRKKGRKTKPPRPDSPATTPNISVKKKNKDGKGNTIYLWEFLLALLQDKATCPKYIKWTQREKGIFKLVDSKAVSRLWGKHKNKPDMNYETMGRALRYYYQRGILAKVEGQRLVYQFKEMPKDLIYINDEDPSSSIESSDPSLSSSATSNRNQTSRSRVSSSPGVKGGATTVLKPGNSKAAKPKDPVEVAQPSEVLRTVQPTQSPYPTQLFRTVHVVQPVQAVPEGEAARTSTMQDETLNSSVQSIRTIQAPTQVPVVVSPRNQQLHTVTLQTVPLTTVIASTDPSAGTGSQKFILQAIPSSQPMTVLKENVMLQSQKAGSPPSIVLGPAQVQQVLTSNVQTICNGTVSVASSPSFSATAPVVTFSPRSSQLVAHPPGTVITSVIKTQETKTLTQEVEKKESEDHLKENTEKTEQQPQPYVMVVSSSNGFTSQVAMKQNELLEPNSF
ETV1, sequence (P50549 whole entry): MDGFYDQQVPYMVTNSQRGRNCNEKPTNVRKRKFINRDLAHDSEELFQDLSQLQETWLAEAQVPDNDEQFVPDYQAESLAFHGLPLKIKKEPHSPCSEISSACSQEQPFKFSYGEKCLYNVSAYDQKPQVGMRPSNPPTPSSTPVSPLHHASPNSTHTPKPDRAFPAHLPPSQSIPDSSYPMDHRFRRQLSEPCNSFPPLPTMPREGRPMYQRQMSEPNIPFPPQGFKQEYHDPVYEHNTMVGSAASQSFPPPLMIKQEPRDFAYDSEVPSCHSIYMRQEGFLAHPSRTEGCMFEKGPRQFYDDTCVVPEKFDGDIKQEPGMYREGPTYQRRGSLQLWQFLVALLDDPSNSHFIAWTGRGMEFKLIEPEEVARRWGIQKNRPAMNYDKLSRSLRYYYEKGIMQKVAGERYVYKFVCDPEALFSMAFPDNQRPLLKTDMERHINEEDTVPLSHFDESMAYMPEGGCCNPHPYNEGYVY
ETV6, sequence (P41212 whole entry): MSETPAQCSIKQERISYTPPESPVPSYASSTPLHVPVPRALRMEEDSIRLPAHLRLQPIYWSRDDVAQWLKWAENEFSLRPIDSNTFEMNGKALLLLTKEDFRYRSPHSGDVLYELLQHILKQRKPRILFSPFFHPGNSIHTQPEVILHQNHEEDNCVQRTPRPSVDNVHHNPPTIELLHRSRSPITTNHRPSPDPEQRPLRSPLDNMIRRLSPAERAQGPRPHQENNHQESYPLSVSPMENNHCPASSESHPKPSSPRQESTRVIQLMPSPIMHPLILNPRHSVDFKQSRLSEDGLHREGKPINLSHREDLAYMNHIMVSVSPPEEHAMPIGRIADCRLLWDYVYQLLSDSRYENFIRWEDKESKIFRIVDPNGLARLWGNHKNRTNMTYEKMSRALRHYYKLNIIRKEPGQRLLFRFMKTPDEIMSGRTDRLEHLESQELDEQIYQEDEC

In the case of AGTGGT, the binding signal in the experiment with FLI1 was 1.04 fold enrichment (6-mer frequency, TF over GST control); with ELK1 it was 1.03 fold enrichment (6-mer frequency, TF over GST control); with GABPA, 1.09 fold enrichment (6-mer frequency, TF over GST control); with ERG it was 1.06 fold enrichment (6-mer frequency, TF over GST control); with ELF1, 1.06 fold enrichment (6-mer frequency, TF over GST control); with EHF it was 1.11 fold enrichment (6-mer frequency, TF over GST control). The binding signal in the experiment with SPI1 was 1.42 fold enrichment (6-mer frequency, TF over GST control); with SPIB, 1.22 fold enrichment (6-mer frequency, TF over GST control); with ELK3, 1.15 fold enrichment (6-mer frequency, TF over GST control); with FEV, 1.02 fold enrichment (6-mer frequency, TF over GST control); in the experiment with ETV5, 1.14 fold enrichment (6-mer frequency, TF over GST control); in the experiment with SPIC, 1.22 fold enrichment (6-mer frequency, TF over GST control). Also, the binding signal was 1.02 fold enrichment (6-mer frequency, TF over GST control) with ETV1; 1.14 fold enrichment (6-mer frequency, TF over GST control) with ERF; 1.06 fold enrichment (6-mer frequency, TF over GST control) in the experiment with ETV3L; 1.12 fold enrichment (6-mer frequency, TF over GST control) in the experiment with ETS2; 1.14 fold enrichment (6-mer frequency, TF over GST control) with ELF5; 1.09 fold enrichment (6-mer frequency, TF over GST control) in the experiment with ETV3. Further, the binding signal with ETV6 was 1.11 fold enrichment (6-mer frequency, TF over GST control).
